For some assays here: Entries with a potency or affinity are not part of this list.
Experiments:
Set-up in all cases: scale not given: direction of the effect not stated beside the values
[1] = target: Protein translocase subunit SecA (Escherichia coli (strain K12)) (UniProt P10408); experiment: Assay to Identify E. coli SecA ATPase Inhibitors; assay type: functional; conditions: 30 µM
[2] = target: T1, Ubiquitin-activating enzyme e1, putative (Leishmania donovani (strain BPK282A1)) (UniProt E9BSI1); experiment: Leishmania donovani Ubiquitin Activating Enzyme (LdE1); assay type: functional; conditions: 30 µM
T1 sequence (whole entry): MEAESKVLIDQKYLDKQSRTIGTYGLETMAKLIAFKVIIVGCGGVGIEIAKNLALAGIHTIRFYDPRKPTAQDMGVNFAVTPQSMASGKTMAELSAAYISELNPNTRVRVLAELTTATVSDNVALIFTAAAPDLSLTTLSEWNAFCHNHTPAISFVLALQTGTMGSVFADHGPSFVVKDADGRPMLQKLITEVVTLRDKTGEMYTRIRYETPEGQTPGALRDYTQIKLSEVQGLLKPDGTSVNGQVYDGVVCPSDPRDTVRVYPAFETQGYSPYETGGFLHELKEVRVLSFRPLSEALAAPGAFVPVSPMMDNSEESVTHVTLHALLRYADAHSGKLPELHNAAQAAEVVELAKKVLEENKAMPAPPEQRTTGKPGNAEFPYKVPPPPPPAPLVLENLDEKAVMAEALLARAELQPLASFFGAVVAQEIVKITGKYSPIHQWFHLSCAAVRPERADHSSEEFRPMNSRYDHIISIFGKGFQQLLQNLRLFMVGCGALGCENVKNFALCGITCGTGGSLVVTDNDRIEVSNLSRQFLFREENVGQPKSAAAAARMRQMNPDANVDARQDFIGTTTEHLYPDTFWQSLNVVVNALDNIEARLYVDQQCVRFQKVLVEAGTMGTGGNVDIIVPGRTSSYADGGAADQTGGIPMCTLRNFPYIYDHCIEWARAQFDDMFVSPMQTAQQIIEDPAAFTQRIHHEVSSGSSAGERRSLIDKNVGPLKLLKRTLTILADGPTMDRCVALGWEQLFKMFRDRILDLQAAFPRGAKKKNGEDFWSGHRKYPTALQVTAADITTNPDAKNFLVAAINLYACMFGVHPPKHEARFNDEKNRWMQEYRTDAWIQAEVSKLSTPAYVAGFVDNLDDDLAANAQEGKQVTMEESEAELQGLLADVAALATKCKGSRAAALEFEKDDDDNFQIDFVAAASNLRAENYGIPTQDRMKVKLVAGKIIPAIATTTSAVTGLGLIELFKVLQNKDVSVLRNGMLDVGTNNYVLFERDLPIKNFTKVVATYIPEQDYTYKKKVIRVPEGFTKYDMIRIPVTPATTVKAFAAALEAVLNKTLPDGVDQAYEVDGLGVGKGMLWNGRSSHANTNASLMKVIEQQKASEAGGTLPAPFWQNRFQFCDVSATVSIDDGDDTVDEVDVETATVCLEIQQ

[3] = target: AMP-activated protein kinase, AMPK (Homo sapiens) (UniProt P54646+O43741+P54619+Q9UGJ0+Q9Y478+Q13131+Q9UGI9); experiment: AMP-dependent Kinase enzyme assay. An in vitro enzyme assay that detects ADP turnover that is directly proportional to AMPK activity. This uses naive AMPK that is activated during the assay with MK-8722; assay type: functional; conditions: 30 µM
[4] = target: Sialic acid-binding Ig-like lectin 9 (Homo sapiens) (UniProt Q9Y336); experiment: Hs-Siglec9 ALPHAscreen SOP 20170721; conditions: 10 µM
Sialic acid-binding Ig-like lectin 9 (Homo sapiens), sequence (Q9Y336 whole entry): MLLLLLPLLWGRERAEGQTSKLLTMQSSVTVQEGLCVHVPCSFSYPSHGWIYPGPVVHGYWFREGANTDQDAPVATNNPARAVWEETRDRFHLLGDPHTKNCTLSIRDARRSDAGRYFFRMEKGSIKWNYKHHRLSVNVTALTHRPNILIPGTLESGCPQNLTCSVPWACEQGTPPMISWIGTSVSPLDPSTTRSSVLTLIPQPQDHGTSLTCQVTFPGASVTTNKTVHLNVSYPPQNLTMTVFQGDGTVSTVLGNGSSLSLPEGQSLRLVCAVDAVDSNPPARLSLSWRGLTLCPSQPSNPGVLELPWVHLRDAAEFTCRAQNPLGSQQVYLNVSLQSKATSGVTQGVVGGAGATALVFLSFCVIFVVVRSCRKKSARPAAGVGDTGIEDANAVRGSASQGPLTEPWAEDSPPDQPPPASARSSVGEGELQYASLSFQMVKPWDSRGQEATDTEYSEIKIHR

[5] = test system: Trypanosoma cruzi; experiment: Trypanosoma cruzi phosphomannomutase and mannose-1-phosphate guanylyltransferase assay; assay type: functional; conditions: 10 µM
[6] = target: T2, Arginase-2, mitochondrial (Homo sapiens) (UniProt P78540); experiment: in vitro enzyme assay to detect the production of urea directly proportional to the activity of Arginase II; assay type: functional; conditions: 33.3 µM; also: in the data most compounds retested in dose-response had high values
T2 sequence (whole entry): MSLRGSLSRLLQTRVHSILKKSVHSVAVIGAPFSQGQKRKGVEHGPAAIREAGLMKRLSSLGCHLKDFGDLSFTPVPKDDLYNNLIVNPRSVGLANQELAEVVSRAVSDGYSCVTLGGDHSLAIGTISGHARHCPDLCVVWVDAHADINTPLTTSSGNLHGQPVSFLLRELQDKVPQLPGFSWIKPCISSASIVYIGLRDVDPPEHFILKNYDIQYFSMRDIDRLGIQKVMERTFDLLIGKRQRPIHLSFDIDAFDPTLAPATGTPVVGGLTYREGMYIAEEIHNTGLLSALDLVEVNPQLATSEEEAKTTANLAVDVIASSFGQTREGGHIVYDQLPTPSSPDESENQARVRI

[7] = target: T3, Proteasome subunit beta (Trypanosoma cruzi) (UniProt O96673); experiment: Trypanosoma cruzi proteasome chymotrypsin-like activity (TcProtChymo) assay.; also: in the data most compounds retested in dose-response had high values; assay type: functional; conditions: 9.37 µM
T3 sequence (whole entry): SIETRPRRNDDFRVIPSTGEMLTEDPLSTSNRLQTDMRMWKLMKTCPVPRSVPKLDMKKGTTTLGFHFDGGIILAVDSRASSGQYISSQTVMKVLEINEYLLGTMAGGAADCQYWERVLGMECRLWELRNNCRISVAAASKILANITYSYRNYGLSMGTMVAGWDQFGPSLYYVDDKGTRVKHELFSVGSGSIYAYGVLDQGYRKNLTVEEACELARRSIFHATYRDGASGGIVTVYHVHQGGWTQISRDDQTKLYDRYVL

[8] = organism: Homo sapiens; experiment: To identify inhibition of the IFN signalling (Jak-Stat) pathway via expression of an eGFP reporter gene under the control of an IFN-stimulated response element (ISRE) containing MxA promoter.; assay type: functional; conditions: 30 µM
[9] = target: T4, Tyrosyl-tRNA synthetase, putative (Trypanosoma cruzi (strain CL Brener)) (UniProt Q4DSP6); experiment: Trypanosoma cruzi tyrosyl tRNA synthetase (TcYRS) _High Tyrosine SOP; assay type: functional; conditions: 30 µM; also: in the data most compounds retested in dose-response had high values
T4 sequence (whole entry): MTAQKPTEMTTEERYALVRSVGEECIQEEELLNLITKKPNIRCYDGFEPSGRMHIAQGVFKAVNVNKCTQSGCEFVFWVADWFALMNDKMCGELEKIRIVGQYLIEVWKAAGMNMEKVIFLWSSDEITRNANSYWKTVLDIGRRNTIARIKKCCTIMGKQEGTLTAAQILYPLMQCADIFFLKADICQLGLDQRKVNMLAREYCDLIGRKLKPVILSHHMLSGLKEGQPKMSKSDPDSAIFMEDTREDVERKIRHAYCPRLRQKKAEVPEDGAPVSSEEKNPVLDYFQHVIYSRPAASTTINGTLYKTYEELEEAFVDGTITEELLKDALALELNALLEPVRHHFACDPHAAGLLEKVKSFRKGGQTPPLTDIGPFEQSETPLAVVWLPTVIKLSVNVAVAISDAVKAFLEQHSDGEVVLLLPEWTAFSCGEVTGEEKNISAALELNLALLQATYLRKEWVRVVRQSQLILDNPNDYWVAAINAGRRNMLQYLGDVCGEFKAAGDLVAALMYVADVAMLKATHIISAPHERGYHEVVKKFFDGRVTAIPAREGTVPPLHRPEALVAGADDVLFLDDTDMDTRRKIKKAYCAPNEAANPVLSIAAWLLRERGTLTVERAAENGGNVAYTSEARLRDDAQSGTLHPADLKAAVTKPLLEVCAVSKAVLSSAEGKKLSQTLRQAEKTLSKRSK

[10] = target: T4, Tyrosyl-tRNA synthetase, putative (Trypanosoma cruzi (strain CL Brener)); experiment: Trypanosoma cruzi tyrosyl tRNA synthetase (TcYRS) SOP; assay type: functional; conditions: 30 µM
[11] = target: Chromo domain-containing protein 1 (Saccharomyces cerevisiae (strain ATCC 204508 / S288c) (Baker's yeast)) (UniProt P32657); experiment: ScCHD-1 Enzyme Inhibition Assay; assay type: functional; conditions: 30 µM; also: in the data most compounds retested in dose-response had high values
Chromo domain-containing protein 1 (Saccharomyces cerevisiae (strain ATCC 204508 / S288c) (Baker's yeast)), sequence (P32657 whole entry, the tested form may be a part): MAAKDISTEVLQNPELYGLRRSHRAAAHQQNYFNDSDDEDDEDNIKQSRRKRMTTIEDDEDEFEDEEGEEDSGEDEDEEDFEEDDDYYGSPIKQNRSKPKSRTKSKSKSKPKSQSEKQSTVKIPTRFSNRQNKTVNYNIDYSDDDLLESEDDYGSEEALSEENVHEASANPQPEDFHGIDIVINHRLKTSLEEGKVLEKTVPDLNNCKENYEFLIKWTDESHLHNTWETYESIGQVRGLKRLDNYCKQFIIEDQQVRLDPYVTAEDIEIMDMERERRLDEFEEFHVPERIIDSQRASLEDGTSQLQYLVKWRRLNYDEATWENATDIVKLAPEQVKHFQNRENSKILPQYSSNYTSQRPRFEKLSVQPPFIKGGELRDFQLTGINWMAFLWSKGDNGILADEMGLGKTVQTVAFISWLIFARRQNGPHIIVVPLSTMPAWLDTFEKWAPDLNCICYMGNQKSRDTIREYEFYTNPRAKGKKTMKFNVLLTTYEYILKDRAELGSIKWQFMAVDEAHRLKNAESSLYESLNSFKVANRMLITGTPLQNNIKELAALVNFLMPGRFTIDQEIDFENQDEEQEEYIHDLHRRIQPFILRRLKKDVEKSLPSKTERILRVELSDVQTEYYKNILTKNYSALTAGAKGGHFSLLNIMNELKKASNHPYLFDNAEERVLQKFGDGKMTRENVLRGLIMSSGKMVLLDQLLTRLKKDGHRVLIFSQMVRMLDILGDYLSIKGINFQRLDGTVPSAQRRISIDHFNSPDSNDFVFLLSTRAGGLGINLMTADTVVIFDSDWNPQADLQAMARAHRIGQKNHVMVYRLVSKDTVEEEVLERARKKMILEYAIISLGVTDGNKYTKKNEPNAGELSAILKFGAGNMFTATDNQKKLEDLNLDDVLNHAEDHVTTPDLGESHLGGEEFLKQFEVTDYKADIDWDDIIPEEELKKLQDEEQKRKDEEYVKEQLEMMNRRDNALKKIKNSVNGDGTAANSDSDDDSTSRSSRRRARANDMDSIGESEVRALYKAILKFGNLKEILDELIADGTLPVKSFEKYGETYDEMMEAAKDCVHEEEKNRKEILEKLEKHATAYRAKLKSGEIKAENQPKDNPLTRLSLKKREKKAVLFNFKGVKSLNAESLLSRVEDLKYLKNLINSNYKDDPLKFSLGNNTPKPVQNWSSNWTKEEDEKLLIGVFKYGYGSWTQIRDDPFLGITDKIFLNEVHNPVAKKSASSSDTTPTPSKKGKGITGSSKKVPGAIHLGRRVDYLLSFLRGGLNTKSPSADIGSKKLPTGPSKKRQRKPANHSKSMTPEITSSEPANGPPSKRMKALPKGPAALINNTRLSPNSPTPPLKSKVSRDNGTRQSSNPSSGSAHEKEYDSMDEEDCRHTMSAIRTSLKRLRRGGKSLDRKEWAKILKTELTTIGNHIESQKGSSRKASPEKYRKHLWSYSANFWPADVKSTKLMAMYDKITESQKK

Protein translocase subunit SecA (Escherichia coli (strain K12)), sequence (P10408 whole entry): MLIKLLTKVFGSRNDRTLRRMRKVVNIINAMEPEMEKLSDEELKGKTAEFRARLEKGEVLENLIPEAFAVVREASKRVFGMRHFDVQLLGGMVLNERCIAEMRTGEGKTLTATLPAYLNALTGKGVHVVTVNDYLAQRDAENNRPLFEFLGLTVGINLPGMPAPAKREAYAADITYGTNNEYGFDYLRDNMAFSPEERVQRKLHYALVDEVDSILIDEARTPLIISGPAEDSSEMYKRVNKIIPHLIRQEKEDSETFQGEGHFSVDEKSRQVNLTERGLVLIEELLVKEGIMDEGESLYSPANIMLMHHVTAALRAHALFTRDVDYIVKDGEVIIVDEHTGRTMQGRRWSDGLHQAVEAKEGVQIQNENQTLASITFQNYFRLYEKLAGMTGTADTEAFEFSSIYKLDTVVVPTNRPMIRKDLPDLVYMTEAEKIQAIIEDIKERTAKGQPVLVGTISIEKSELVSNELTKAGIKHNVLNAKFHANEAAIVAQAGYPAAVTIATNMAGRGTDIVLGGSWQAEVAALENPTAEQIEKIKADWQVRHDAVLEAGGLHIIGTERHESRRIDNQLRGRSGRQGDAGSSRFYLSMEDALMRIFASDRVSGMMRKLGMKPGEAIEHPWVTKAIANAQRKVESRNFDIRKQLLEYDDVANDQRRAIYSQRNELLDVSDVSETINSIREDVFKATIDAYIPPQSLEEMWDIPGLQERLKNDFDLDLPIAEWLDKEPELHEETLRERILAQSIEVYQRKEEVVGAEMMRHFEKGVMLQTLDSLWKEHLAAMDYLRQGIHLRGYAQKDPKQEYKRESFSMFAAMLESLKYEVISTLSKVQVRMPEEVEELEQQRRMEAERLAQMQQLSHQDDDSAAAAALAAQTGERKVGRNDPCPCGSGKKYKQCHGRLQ

O=C(NCCCn1cncn1)NCC(c1ccco1)N1CCCCC1 (stereo not given)
Percent Effect [1]: 1.3% | Percent Effect [2]: 10.4% | Percent Effect [3]: 2.22% | Percent Effect [4]: -12.8% | Percent Effect [5]: -5.39% | Percent Effect [6]: 5.26% | Percent Effect [7]: 17.2% | Percent Effect [8]: 12.4% | Percent Effect [9]: 4.76% | Percent Effect [10]: 18.8% | Percent Effect [11]: -13.7%

CS(=O)(=O)N1CC[C@H]2O[C@H](C(=O)NCCc3ccncc3)CC[C@H]21
Percent Effect [1]: -7.37% | Percent Effect [2]: 0% | Percent Effect [3]: 5.86% | Percent Effect [4]: -3.48% | Percent Effect [5]: -2.51% | Percent Effect [6]: -57.5% | Percent Effect [7]: -1.03% | Percent Effect [8]: 15% | Percent Effect [9]: 2.08% | Percent Effect [10]: -15% | Percent Effect [11]: 3.45%

CC(C)OCc1ncn2c1CN(Cc1cccs1)CCC2
Percent Effect [1]: -1.74% | Percent Effect [2]: -2.7% | Percent Effect [3]: -26.4% | Percent Effect [4]: 0.954% | Percent Effect [5]: -2.25% | Percent Effect [6]: -2.23% | Percent Effect [7]: 9.04% | Percent Effect [8]: 12.4% | Percent Effect [9]: -2.16% | Percent Effect [10]: 2.56% | Percent Effect [11]: -2.17%

CN1CCCC1CNC(=O)c1nnn(-c2ccc(F)cc2)c1C1CC1 (stereo not given)
Percent Effect [1]: -5.49% | Percent Effect [2]: 0% | Percent Effect [3]: 1.3% | Percent Effect [4]: 3.88% | Percent Effect [5]: -5.86% | Percent Effect [6]: 0% | Percent Effect [7]: 8.2% | Percent Effect [8]: 10.9% | Percent Effect [9]: 4.95% | Percent Effect [10]: 3.66% | Percent Effect [11]: -4.68%

CCN(CC)CCNC(=O)c1cnc(C(C)(C)C)s1
Percent Effect [1]: -3.73% | Percent Effect [2]: 0% | Percent Effect [3]: 2.58% | Percent Effect [4]: -11.2% | Percent Effect [5]: -3.64% | Percent Effect [6]: 2.88% | Percent Effect [7]: 8.21% | Percent Effect [8]: 0.408% | Percent Effect [9]: 0.493% | Percent Effect [10]: -6.17% | Percent Effect [11]: -0.603%

O=C(CC1CCCC1)N1CCCC1c1nc(O)cc(-c2ccccn2)n1 (stereo not given)
Percent Effect [1]: -6.13% | Percent Effect [2]: 20.3% | Percent Effect [3]: 1.3% | Percent Effect [4]: 16.7% | Percent Effect [5]: -0.395% | Percent Effect [6]: -4.41% | Percent Effect [7]: 13.9% | Percent Effect [8]: 1.89% | Percent Effect [9]: 6.45% | Percent Effect [10]: 19.5% | Percent Effect [11]: -15.4%

CNC(=O)Cc1ccc(NC(=O)NC(C)C(C)C)cc1 (stereo not given)
Percent Effect [1]: -2.02% | Percent Effect [2]: 10.5% | Percent Effect [3]: 3.68% | Percent Effect [4]: 1.41% | Percent Effect [5]: 1.66% | Percent Effect [6]: 0% | Percent Effect [7]: 8.53% | Percent Effect [8]: -8.18% | Percent Effect [9]: 4.25% | Percent Effect [10]: 15.6% | Percent Effect [11]: -3.23%

Cn1cc(C(=O)CC2CCCN2C(=O)c2cncc3ccccc23)cn1 (stereo not given)
Percent Effect [1]: -2.2% | Percent Effect [2]: 6.33% | Percent Effect [3]: -4.89% | Percent Effect [4]: 2.04% | Percent Effect [5]: 0.718% | Percent Effect [6]: 4.95% | Percent Effect [7]: 5.66% | Percent Effect [8]: 14.6% | Percent Effect [9]: 5.21% | Percent Effect [10]: 12.7% | Percent Effect [11]: -15%

CC(C)c1nn(C)c(N(C)C)c1CNCC(O)c1ccccc1F (stereo not given)
Percent Effect [1]: -3.41% | Percent Effect [2]: 18.2% | Percent Effect [3]: -14.7% | Percent Effect [4]: 3.26% | Percent Effect [5]: 0.562% | Percent Effect [6]: -1.07% | Percent Effect [7]: 4.39% | Percent Effect [8]: 10.4% | Percent Effect [9]: 6.8% | Percent Effect [10]: 7.32% | Percent Effect [11]: -8.47%

c1cnc(N2CCCC(NCc3cccc4c3OCCO4)C2)nc1 (stereo not given)
Percent Effect [1]: -0.886% | Percent Effect [2]: -5.41% | Percent Effect [3]: -2.02% | Percent Effect [4]: -1.18% | Percent Effect [5]: 3.87% | Percent Effect [6]: -4.81% | Percent Effect [7]: 7.21% | Percent Effect [8]: 10.1% | Percent Effect [9]: 4.43% | Percent Effect [10]: 3.7% | Percent Effect [11]: -2.9%

— ChEMBL document CHEMBL3988442, “University of Dundee, Small-Polar-MMV Screening Library” (2021)
